# Measurements as given in PubChem BioAssay (EPA / NIEHS).
# Calls of active or inactive are those of the source. How the source made its calls: active means hit-call score of the fitted dose curve at least 0.9, where 1 is the maximum; inactive means score below 0.9.
# Test: Tanguay_ZF_120hpf_CRAN: Oregon State University Tanguay Lab 120 Hour Post-fertilization zebrafish Assay for Craniofacial Malformation (AID 2284397)
# Procedure: Tanguay_ZF_120hpf is a whole embryo, multiplexed endpoint assay using zebrafish larvae exposed for 120 hours post fertilization on a 96-well plate.Tanguay_ZF_120hpf_CRAN is one of one assay component(s) measured or calculated from the Tanguay_ZF_120hpf assay. It is designed to make measurements of zebrafish development as detected with brightfield microscopy of developing zebrafish embryos.Data from the assay component Tanguay_ZF_120hpf_CRAN was analyzed into 1 assay endpoints. This assay endpoint, Tanguay_ZF_120hpf_CRAN, was analyzed in the positive analysis fitting direction relative to DMSO as the negative control and baseline of activity. Using a type of morphology reporter, gain-of-signal activity can be used to understand changes in developmentals as they relate to the whole embryo. To generalize the intended target to other relatable targets, this assay endpoint is annotated to the zebrafish development intended target family, where the subfamily is craniofacial morphogenesis.
# Zebrafish husbandry: Tropical 5D wild-type adult zebrafish were housed in at an approximate density of 1000 per 100 gallon tank at the Sinnhuber Aquatic Research Laboratory, Oregon State University, Corvallis, OR. Each tank was kept at standard laboratory conditions of 28C on a 14-h light/10-h dark photoperiod in fish water consisting of reverse osmosis water supplemented with a commercially available salt (Instant Ocean). Spawning funnels were placed into the tanks the night prior, and embryos were collected and staged. To increase bioavailability, the chorion was enzymatically removed using pronase (63.6mg/ml, >/= 3.5U/mg, Sigma-Aldrich: P5147) at 4 hours post fertilization (hpf) using a custom automated dechorionator.Chemical exposures: Six hpf dechorionated embryos were placed 1 embryo per well in a 96-well plate prefilled with 90 ul of EM using automated embryo placement systems (AEPS). Ten microliters of each row of dilution plate 2 was added to 2 exposure plates. The final DMSO concentration used was 0.64% (vol/vol). Thirty-two embryos were also exposed to 5uM trimethyltin chloride (positive control). Plates were sealed to prevent evaporation and foil covered to reduce light exposure and kept in a 28C incubator. Embryos were statically exposed until 120 hpf. At 24 hpf, embryos were assessed for photomotor response using a custom photomotor response analysis tool (PRAT) and for developmental toxicity endpoints (MO24: mortality at 24 hpf, DP: developmental progression, SM: spontaneous movement, and NC: notochord distortion). At 120 hpf, locomotor activity was measured using Viewpoint Zebralab and assessed for 13 endpoints. Zebrafish acquisition and analysis program (ZAAP), a custom program designed to inventory, acquire, and manage zebrafish data, was used to collect developmental endpoints as either present or absent (i.e., binary responses were recorded). If mortality occurred for an embryo (at either 24 or 120 hpf), the non-mortality endpoints were not measured.
SMILES,outcome,AC50
OCCC(F)(F)C(F)(F)C(F)(F)C(F)(F)F,inactive,
FC(F)C(F)(F)COCC1CO1 (stereo not given),inactive,
FC(F)=C(F)C(F)(F)C(F)(F)C(F)(F)C(F)(F)C(F)(F)C(F)(F)F,inactive,
NCC(F)(F)C(F)(F)C(F)(F)C(F)(F)F,inactive,
OC(O)(C(F)C(O)(O)C(F)(F)F)C(F)(F)F,,42.2 µM (active)
O=S(=O)(O)CCC(F)(F)C(F)(F)C(F)(F)C(F)(F)C(F)(F)C(F)(F)F,inactive,
FC(F)(F)C(F)(F)C(F)(F)C(F)(F)C(F)(F)C(F)(F)I,inactive,
O=C(Cl)C(F)(F)C(F)(F)C(F)(F)C(=O)Cl,inactive,
FC(F)(F)COC(OCC(F)(F)F)OCC(F)(F)F,inactive,
C[Si](C)(C)C(F)(F)C(F)(F)C(F)(F)F,inactive,
